# Laboratory results reported in PubChem BioAssay AID504652 (National Center for Advancing Translational Sciences (NCATS), 2011).
# Several values for one entry are separate records, joined by “and”; a condition that tells them apart may be missing. Equal entries are not always repeated. Out of some 360,000 compounds screened, about 11,000 (3.1%) were called active. Rule as the data show it: active = activity change below about -30%; inactive = the rest. The entries come from a sample that favours actives as a whole. Some compounds were tested as several samples or in several runs, with calls that do not always agree.
# Molecular target: D(1A) dopamine receptor (Homo sapiens) (UniProt P21728)
# Assay: Antagonist of Human D 1 Dopamine Receptor: qHTS
# Conditions: HEK293 TREx D1 cells, calcium flux, dopamine EC80; at 10 µM; stronger effect = lower value
# How it was run: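 Antagonism measured as reduced calcium response to an EC80 dopamine addition following 180 s compound pre-read; cells were inducible HEK293 Trex D1 plated overnight at 30 C, read kinetically at 1 cycle/sec.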
# % is scaled to controls: 0 for no effect and ±100 for the full control effect.
# Chain of D(1A) dopamine receptor (Homo sapiens) (P21728 whole entry, looked up): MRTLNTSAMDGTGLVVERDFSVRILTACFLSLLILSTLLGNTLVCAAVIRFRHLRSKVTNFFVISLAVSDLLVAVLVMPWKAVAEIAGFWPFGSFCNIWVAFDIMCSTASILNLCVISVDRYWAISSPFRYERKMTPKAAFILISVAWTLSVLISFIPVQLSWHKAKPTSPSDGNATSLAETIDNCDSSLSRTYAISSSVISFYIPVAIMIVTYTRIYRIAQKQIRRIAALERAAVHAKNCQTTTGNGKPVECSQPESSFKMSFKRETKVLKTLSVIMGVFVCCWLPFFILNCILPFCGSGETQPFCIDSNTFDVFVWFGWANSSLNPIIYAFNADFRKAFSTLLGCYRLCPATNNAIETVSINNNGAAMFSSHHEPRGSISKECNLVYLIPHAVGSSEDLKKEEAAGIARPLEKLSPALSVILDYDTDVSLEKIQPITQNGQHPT
row,SMILES,"activity change, negative = inhibition"
1,Cc1ccc(NC(=O)c2ccn(C(=O)Nc3ccccc3)n2)c(C)c1,4.19% (inactive)
2,Cc1ccc(C)n1-c1nnc(N2CCC(C(=O)NCc3ccccc3Cl)CC2)s1,-0.53% (inactive)
3,CCOc1cc(C2C(C(=O)OC)=C(C)NC3=C2C(=O)c2ccccc23)ccc1O (centres undefined),-1.02% (inactive)
4,O=C(CSCc1cnn(-c2ccccc2)c1-n1cccc1)NCc1ccccc1Br,7.2% (inactive)
5,Cc1cccc(NC(=O)N2CCC(CN3CCc4ccccc4C3)CC2)c1C,3.23% (inactive)
6,Cc1ccc(C)c(N2CCN(S(=O)(=O)c3ccc4c(c3)C(C(C)C)C(=O)N4)CC2)c1 (centres undefined),-23.5% (inactive)
7,S=C(Nc1ccc(Br)cc1Cl)NC1CCN(Cc2ccccc2)CC1,-18.2% (inactive)
8,Cc1ccc(-n2nc(C)c3c(C)cc(=O)n(CC(=O)Nc4ccc(C(C)C)cc4)c32)cc1,14.4% (inactive)
9,Cc1ccc(Cl)cc1NC(=O)COC(=O)CC(C)(C)C,4.47% (inactive)
10,COc1ccc(S(=O)(=O)c2c(Nc3cccc(Cl)c3)sc(C(=O)c3ccccc3)c2N)cc1,-73.9% (active)
11,O=C(CCl)Nc1cccc(CP(=O)(c2ccccc2)c2ccccc2)c1,11.8% (inactive)
12,COc1cccc(COc2ccc(N(C)S(=O)(=O)c3ccccc3)cc2)c1,-1.51% (inactive)
13,CCc1cc2c(cc3c(=O)n(CC(=O)N4CCN(c5cc(Cl)ccc5C)CC4)ncn32)s1,5.41% (inactive)
14,CCOc1ccc(S(=O)(=O)c2cn(Cc3ccc(OC)cc3)c3ccc(F)cc3c2=O)cc1,-3.59% (inactive)
15,C=C1c2c(Cl)ccc(O)c2C(O)=C2C(=O)[C@]3(O)C(O)=C(C(N)=O)C(=O)[C@@H](N(C)C)[C@@H]3[C@@H](O)C12 (some centres undefined),-4.29% (inactive)
16,CCCNC(=O)c1ccc(N2CCC3(CC2)CC(c2cccc(Br)c2)=NO3)c(NC(=O)c2ccco2)c1,-2.71% (inactive)
17,O=C(NCC(c1ccco1)S(=O)(=O)c1cccs1)c1ccc(F)cc1 (centres undefined),-7.39% (inactive)
18,CCOc1ccc(CCNC(=O)c2ccc3c(c2)sc2nc(-c4ccc(F)cc4)cn23)cc1OCC,0.197% (inactive)
19,Cc1ccc2nc(NC(=O)C3CCN(S(=O)(=O)c4ccc5c(c4)oc(=O)n5C)CC3)sc2c1,-9.2% (inactive)
20,O=S(=O)(NCCCN1CCOCC1)c1ccc(F)c(Cl)c1,-34.6% (active)
21,CCOC(=O)c1ccc(NC(=O)CC2C(=O)N(c3cccc(OC)c3)C(=O)N2C2CCCCC2)cc1 (centres undefined),-8.12% (inactive)
22,Cc1ccc(OC(=O)CSc2nnc(-c3cccs3)o2)cc1,-6.25% (inactive)
23,COc1ccc2[nH]c(C)c(CCN(Cc3cccs3)C(=S)Nc3ccccc3OC)c2c1,-1.49% (inactive)

row,SMILES,"activity change, negative = inhibition"
1,Cc1ccc2oc(=O)c3cnn(CC(=O)NCc4ccccc4Cl)c3c2c1,1.96% (inactive)
2,Cc1ccc(OCC(=O)OCc2cc(=O)n3nc(C4CC4)sc3n2)cc1C,5.56% (inactive)
3,COc1ccc(C2C(C#N)=C(/N=C/N3CCOCC3)OC3=C2C(=O)CC(C)(C)C3)cc1OC (centres undefined),4.71% (inactive)
4,Cc1ccc2c(=O)c(C(=O)c3cccc(Cl)c3)cn(CC(=O)NCc3ccccc3)c2n1,-33.4% (active)
5,COc1ccc(CNC(=O)COc2ccccc2C(=O)c2cnn(-c3ccccc3)c2)cc1OC,-32.7% (active)
6,O=C(Cn1c(=O)n(-c2ccc(F)cc2)c(=O)c2sccc21)Nc1cccc(C(F)(F)F)c1,10.9% (inactive)
7,CCc1sc(C(=O)N2CCN(CC(=O)Nc3cccc(F)c3)CC2)cc1C,-30.4% (active)
8,O=C(CN1C(=O)COc2ccccc21)Nc1ccc(F)cc1,4.15% (inactive)
9,Cc1ccc(C(=O)Nc2ccccc2F)cc1S(=O)(=O)N1CCOCC1,-16.7% (inactive)
10,Cc1ccc(Nc2c(-c3ccc(Cl)cc3)nc3sccn23)c(C)c1,-21.4% (inactive)
11,COc1cc(-n2c(C)nc3cc(C(=O)NCc4ccco4)ccc32)cc(OC)c1OC,-14.8% (inactive)
12,COc1ccc(-n2ccn(CC(=O)Nc3ccc(C)c(C)c3)c(=O)c2=O)cc1OC,-0.573% (inactive)
13,Cc1cc(=O)c2cc(C(=O)Nc3cccc(C)c3C)ccc2[nH]1,-7.41% (inactive)
14,Cc1ccc(C(=O)OCC(=O)N2CC(C)CC(C)C2)cc1S(=O)(=O)N1CCCCC1 (centres undefined),-14.5% (inactive)
15,O=C(CSc1oc(-c2ccco2)nc1S(=O)(=O)c1ccccc1)c1ccc(Cl)cc1,-17.4% (inactive)
16,O=C(c1cc(-c2ccc(F)cc2)on1)N1CCN(c2ccc(F)cc2)CC1,6.41% (inactive) and -30% (active)
17,O=C(NCCCN1CCCC1=O)c1ccc(S(=O)(=O)Nc2ccccc2)cc1,4.25% (inactive)
18,CCCCOc1ccc(CNC(=O)c2ccc3c(c2)N(C)C(=O)C2CCCCN32)cc1 (centres undefined),20.7% (inactive)
19,CCCNC(=O)c1ccc(N2CCC3(CC2)CC(c2ccc(Cl)cc2)=NO3)c([N+](=O)[O-])c1,-31.3% (active)
20,O=C(NCc1ccccc1CN1CCCC1)c1cccc(S(=O)(=O)Nc2ccc(F)cc2)c1,2.42% (inactive)
21,COc1ccccc1NC(=O)CSc1oc(-c2ccco2)nc1S(=O)(=O)c1ccc(Br)cc1,-50.6% (active)
22,COC(=O)c1ccccc1NC(=O)CSc1nnnn1C,-7.79% (inactive)
23,Cc1ccc(S(=O)(=O)N2[C@@H](c3cccc(Cl)c3)C(C(=O)O)=CC[C@H]2c2ccc(Cl)c(Cl)c2)cc1,-17.8% (inactive)

row,SMILES,"activity change, negative = inhibition"
1,Cc1ccc(C(=O)NC2CC(C)(C)NC(C)(C)C2)c(C)c1,-9.44% (inactive)
2,O=C(CSc1n[nH]c(-c2ccccc2)n1)N1CCCCC1,-15.7% (inactive)
3,Cc1nn(C(=O)c2c(F)cccc2F)c(C)c1S(=O)(=O)N1CCOCC1,10.5% (inactive)
4,COc1ccc(OC)c(NC(=O)CN2CCCN(Cc3cc(C)ccc3C)S2(=O)=O)c1,2.17% (inactive)
5,CC1CCCN(Cc2c(O)ccc3c(=O)c(Oc4ccc(C(C)(C)C)cc4)c(C(F)(F)F)oc23)C1 (centres undefined),11.8% (inactive)
6,CCN(CC(=O)NCc1ccco1)S(=O)(=O)c1ccc(F)cc1,-0.842% (inactive)
7,COc1ccc(-c2c(C)nn3c(N4CCC(C(=O)NCCC(C)C)CC4)cc(C)nc23)cc1OC,-5.31% (inactive)
8,CCOC(=O)N1CCN(CC(=O)c2ccc3c(c2)CCN3)CC1,-32.2% (active)
9,Cc1ccccc1NC(=O)CN1C(=O)C(C)(C)c2ccccc21,10.3% (inactive)
10,COc1ccc(CNc2nc(-c3ccc(Cl)cc3)cc(C(F)(F)F)n2)cc1,-13.9% (inactive)
11,COc1ccccc1CNC(=O)C1CCN(S(=O)(=O)c2ccc3c(c2)CC(C)N3C(=O)C2CC2)CC1 (centres undefined),-4.76% (inactive)
12,O=C(CSc1nccn1Cc1ccc(Cl)cc1)NCc1ccccc1,-34.5% (active)
13,O=C1C(C=NCC2CCCO2)=C(O)c2ccccc21 (centres undefined),-0.787% (inactive)
14,O=[N+]([O-])c1ccccc1Nc1ccc(O)cc1,5.4% (inactive)
15,O=C(CO/N=C/c1ccc(OC(F)F)cc1)NCc1ccc(F)cc1,-6.98% (inactive)
16,CCS(=O)(=O)c1nc(S(=O)(=O)c2ccc(C)cc2)c(NCc2ccc(Cl)cc2)s1,-4.62% (inactive)
17,CCC(=O)c1ccc(OCC(=O)Nc2ccc(N3CCCCC3)cc2)cc1,16.6% (inactive)
18,O=C(Nc1ccc(S(=O)(=O)N2CCCCC2)cc1)C1CCN(C(=O)c2ccc(F)cc2)CC1,-10.9% (inactive)
19,NC(=O)NC(=O)C(OC(=O)CCNS(=O)(=O)c1ccccc1)c1ccccc1 (centres undefined),-53% (active)
20,Cc1ccc(CSc2nc3ccsc3c(=O)n2CCC(C)C)cc1,13.8% (inactive)
21,Cc1ccc(C(=O)c2ccc(N3CCN(C)CC3)c([N+](=O)[O-])c2)cc1,-41.9% (active)
22,Cc1ccc(Cl)cc1NC(=O)Cc1ccc(-n2c(C)nc3cccnc32)cc1,13% (inactive)
23,CN(CC(=O)Nc1cccc(C(F)(F)F)c1)S(=O)(=O)c1cccs1,-18.7% (inactive)

row,SMILES,"activity change, negative = inhibition"
1,Cc1n[nH]c(C)c1S(=O)(=O)N1CCCC(C(=O)NCC2COc3ccccc3O2)C1 (centres undefined),4.33% (inactive)
2,CN(Cc1ccccc1)CC(O)COc1ccc(CNCc2cc3ccccc3s2)cc1 (centres undefined),-41.2% (active)
3,CC[C@@]12C(=O)N(c3ccccc3)C(=O)N1[C@H](c1ccc(Br)cc1)[C@@H]1C(=O)N(C(C)(C)C)C(=O)[C@@H]12,-1.44% (inactive)
4,Cc1ccc(-c2cc(N)n(Cc3cccc(Cl)c3)n2)cc1,-6.88% (inactive)
5,CC(Oc1ccc(Cl)cc1Cl)C(=O)/C=C/N(C)C (centres undefined),-37.2% (active)
6,CC1Cc2cc(S(=O)(=O)CCC(=O)Nc3ccc(F)c(Cl)c3)ccc2N1C(=O)C1CC1 (centres undefined),-8.79% (inactive)
7,COC(=O)c1sc2ncccc2c1-n1c(C)ccc1C,1.1% (inactive)
8,COc1ccc(-c2nc(CN3CCC(C(=O)NCCN(CC(C)C)CC(C)C)CC3)c(C)o2)cc1OC,-3.04% (inactive)
9,COCCNC(=O)c1snc2ccc(Cl)cc12,-34.4% (active)
10,Cc1nn2c(=O)cc(COC(=O)c3ccccc3NC(=O)COc3ccccc3C)nc2s1,-3.25% (inactive)
11,N#Cc1c(NC(=O)CCCl)sc2c1CCCCC2,-30.1% (active)
12,O=C(O)/C=C/C(=O)NNc1ccc([N+](=O)[O-])cc1,4.19% (inactive)
13,Cc1cc(C)cc(NC(=O)CSc2nc3nccnc3c(=O)n2CCc2c[nH]c3ccccc23)c1,1.93% (inactive)
14,COC(=O)c1cc(NC(=O)c2cnc(SC)nc2-c2ccccc2)cc(C(=O)OC)c1,-16.6% (inactive)
15,COc1ccc(CCNC(=O)CN2CCC(n3nnc4cc(F)ccc43)CC2)cc1OC,-3.98% (inactive)
16,Cc1nc2c(-c3ccc(F)cc3)c(C)nn2c(C)c1CCC(=O)NCc1ccco1,-61.2% (active)
17,CC(=O)Nc1c2c(nn1-c1ccc(C)cc1C)CS(=O)C2 (centres undefined),-34.5% (active)
18,CCCOc1ccc(C2=CSC3=NCCN23)cc1Cl,3.06% (inactive)
19,CCCCCCCCCCCCN1C(=O)CSC1c1cccnc1 (centres undefined),-34.3% (active)
20,Nc1ncc(S(=O)(=O)Nc2ccc(OC(F)(F)F)cc2)cn1,18% (inactive)
